Test system: Vero E6 infected with SARS-CoV-2
Test: inhibition of SARS-CoV-2 cytopathic effect; higher = more antiviral protection, active = above 15
Conditions: 48 h

Measured: inhibition of SARS-CoV-2 cytopathic effect

CCNC(=O)C[C@@H]1N=C(c2ccc(Cl)cc2)c2cc(OC)ccc2-n2c(C)nnc21
inactive: 1 nM -1.97% | 8.33 nM -1.13% | 100 nM 0.74% | 833.33 nM -0.08% | 10000 nM -9.5%

CC(C)[C@H](N)C(=O)OCC(CO)OCn1cnc2c(=O)nc(N)[nH]c21 (mixture of isomers) [valganciclovir]
inactive: 1 nM 6.98% | 8.33 nM 8.27% | 100 nM 4.51% | 833.33 nM 8.72% | 10000 nM 1.96%

c1ccc(Cn2c(-c3ccc(OC[C@H](C4CCNCC4)n4c(-c5ccccc5)nc5ccccc54)cc3)nc3ccccc32)cc1 [deltarasin]
inactive: 1 nM -4.79% | 8.33 nM -0.65% | 100 nM -1.55% | 833.33 nM -1.93% | 10000 nM -33.6%

O=C(O)c1ccccc1NCCc1ccccc1 [tromaril]
inactive: 1 nM -2.04% | 8.33 nM 0.78% | 100 nM 1.18% | 833.33 nM 1.39% | 10000 nM 1.35%

Nc1cc(-c2ccncc2)c[nH]c1=O [amrinone]
inactive: 1 nM 3.03% | 8.33 nM 3.76% | 100 nM -3.46% | 833.33 nM -6.26% | 10000 nM 1.36%

Cc1nc(=O)c2cc(CN(C)c3ccc(C(=O)N[C@@H](CCC(=O)O)C(=O)O)s3)ccc2[nH]1 [raltitrexed]
inactive: 1 nM -0.77% | 8.33 nM 5.47% | 100 nM 1.2% | 833.33 nM -4.47% | 10000 nM -1.82%

COc1ccc2cc(-c3nc(-c4ccc([S+](C)[O-])cc4)[nH]c3-c3ccncc3)ccc2c1 (stereo not given) [tie2-kinase-inhibitor]
inactive: 1 nM 5.39% | 8.33 nM 5.15% | 100 nM 0.64% | 833.33 nM 1.97% | 10000 nM 9.27%
